Source: PubChem (several laboratories)
An excerpt weighted towards active compounds, which were near 2.4% of everything screened.
CRFBP-R2 block: antagonists of CRF-BP/CRF-R2 complex, primary screen, cell-based, HEK293, calcium dye fluorescence, uHTS. inhibition, % at 11.8 µM. AID 588475, 2011. CRF-induced calcium fluorescence. 350,000 tested, 0.59% active;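 active = inhibition of the ligand-induced calcium signal above about 50% at the single tested concentration, limit read from the data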
m5-HT2A agonist: mouse Htr2a agonists via beta-arrestin recruitment, primary screen, cell-based, luminescence; 5-hydroxytryptamine receptor 2A (Mus musculus), P35363; CHO-K1 mHTR2A beta-arrestin complementation; percent of 30 µM serotonin response; activation, % at 7.6 µM; 360,000 tested, 0.66% active; AID 624169, 2012;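 active = activation above a run cutoff, the mean activation of all tested compounds plus 3 SD, cut at about 14% in these data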;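 also: 0% = plate median of compound wells and 100% = 30 µM serotonin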
TLR4 MyD88 comp: inhibitors of TLR4-MyD88 association in cells, primary screen, cell-based, HeLa CL3-4, BLA complementation, FRET ratio. Toll-like receptor 4 (Homo sapiens) + Myeloid differentiation primary response protein …. HeLa CL3-4 TLR4/MyD88 BLA complementation. inhibition, % at 8.4 µM. 200,000 tested, 0.18% active. AID 861, 2007; in the data active = inhibition above about 25%;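 also: 0% = vehicle and 100% = reference inhibitor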
ABHD5 PLIN5 PPI: ABHD5-PLIN5 interaction inhibitors, primary screen, cell lysate, split luciferase complementation, luminescence; AID 602281, 2012; inhibition, % at 4 µM; Split G. princeps luciferase complementation, 4 h; Perilipin-5 (Homo sapiens) + 1-acylglycerol-3-phosphate O-acyltransferase ABHD5 (Homo …; 360,000 tested, 0.78% active;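 active = inhibition above the mean inhibition across every tested compound plus 3 SD, cut at about 22% in these data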;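 also: 0% = DMSO only wells and the 100% control is not disclosed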
Target sequence (Q00G26 whole entry, looked up): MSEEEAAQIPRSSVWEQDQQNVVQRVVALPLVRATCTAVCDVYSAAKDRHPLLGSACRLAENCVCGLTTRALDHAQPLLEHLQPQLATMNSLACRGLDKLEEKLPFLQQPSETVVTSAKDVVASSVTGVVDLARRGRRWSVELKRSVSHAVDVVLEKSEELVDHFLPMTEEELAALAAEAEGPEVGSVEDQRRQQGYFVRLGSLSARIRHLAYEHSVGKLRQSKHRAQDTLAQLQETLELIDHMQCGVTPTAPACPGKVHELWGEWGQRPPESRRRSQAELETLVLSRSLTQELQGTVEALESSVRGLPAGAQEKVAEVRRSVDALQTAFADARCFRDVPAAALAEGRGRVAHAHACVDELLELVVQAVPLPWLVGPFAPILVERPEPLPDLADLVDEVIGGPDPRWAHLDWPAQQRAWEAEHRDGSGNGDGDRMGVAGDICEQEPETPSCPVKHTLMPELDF
Target sequence (Q8WTS1 whole entry, looked up): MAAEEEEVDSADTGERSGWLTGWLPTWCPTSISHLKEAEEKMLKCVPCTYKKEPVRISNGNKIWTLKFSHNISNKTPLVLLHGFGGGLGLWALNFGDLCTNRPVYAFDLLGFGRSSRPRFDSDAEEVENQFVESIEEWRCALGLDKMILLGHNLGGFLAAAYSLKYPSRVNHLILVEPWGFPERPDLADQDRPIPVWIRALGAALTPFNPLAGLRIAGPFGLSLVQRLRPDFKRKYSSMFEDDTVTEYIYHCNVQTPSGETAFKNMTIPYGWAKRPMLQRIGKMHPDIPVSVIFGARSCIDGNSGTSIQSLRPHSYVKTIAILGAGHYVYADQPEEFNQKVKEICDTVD
NOD2-RIPK2 inh: NOD2-RIPK2 binding disruptors in cells, primary screen, fluorescence, CHO cells, BLA complementation. 360,000 tested, 0.38% active. inhibition, % at 4.98 µM. AID 624267, 2012. CCF4 ratio; in the data active = inhibition above about 21%;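 also: 0% = vehicle only and 100% = reference blocker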
TLR9-MyD88 block: inhibitors of TLR9-MyD88 association in cells, primary screen, cell-based, CHO, BLA complementation, fluorescence. 340,000 tested, 0.21% active. CCF4 FRET ratio. Toll-like receptor 9 (Homo sapiens) + Myeloid differentiation primary response protein …. AID 504734, 2011. inhibition, % at 4.98 µM;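 active = inhibition above the mean over all tested compounds plus 3 SD, cut at about 21% in these data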;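 also: 0% = DMSO only wells and 100% = clavulanate BLA inhibitor control wells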
* hit, by the source's call; . = no result shown; ! = a repeat was not active.

SMILES	CRFBP-R2 block	m5-HT2A agonist	TLR4 MyD88 comp	ABHD5 PLIN5 PPI	NOD2-RIPK2 inh	TLR9-MyD88 block
CCNC(=O)C1(C)CCCN(Cc2ccc(-n3ccnc3)cc2)C1 (stereo not drawn)	.	4	.	-2	7	.
O=C(c1cc2nc(-c3ccccc3)cc(-c3ccccc3)n2n1)N1CCN(C(=O)c2ccco2)CC1	55*	2	-18	7	11	-6
CCOc1ccc(NC(=O)CSc2ccc3nnc(-c4cccnc4)n3n2)cc1	125*	6	.	-1	-5	-1
CCc1nc2c(OCCC3CCCCC3)cccn2c1N(C)C(=O)c1cccs1	.	-12	.	-7	-5	.
Cn1c(NCc2ccccc2F)nc2cc(-c3cccc(C(F)(F)F)c3)sc2c1=O	.	-1	.	5	-2	.
Cn1cc([N+](=O)[O-])c(C(=O)N/N=C/c2ccncc2)n1	16	5	.	6	-2	-10
O=C(Oc1ccccc1)c1ccc(NC(=O)c2ccco2)cc1	79*	1	1	-4	12	-3
CCOC(=O)C(=CNc1ccccc1C)C(=O)OCC	5	5	8	-9	-4	5
Cc1onc(-c2ccccc2Cl)c1C(=O)N1C=CC(C(F)(F)Cl)=NCC1	1	24*	-6	2	-11	-3
CC(C)CC1C(=O)N(Cc2cn(CC3CCCCC3)nn2)CCS(=O)(=O)N1Cc1ccc(-c2ccncc2)cc1 (stereo not drawn)	-3	2	.	0	-4	-6
CCc1nnc(NC(=S)Nc2ccccc2)s1	57*	-3	-2	-6	3	4
Cc1ccccc1S(=O)(=O)NC(=O)C1(C)CCN1C(=O)CCc1ccc(Cl)cc1Cl (stereo not drawn)	.	3	.	-3	3	.
Cc1ccc(C)c(C(O)c2ncc(-c3ccc4ccccc4c3)[nH]2)c1 (stereo not drawn)	.	-1	.	-11	-9	.
COc1cccc(C2C(C(=O)c3ccc(C)o3)=C(O)C(=O)N2CCN2CCOCC2)c1OC (stereo not drawn)	124*	4	.	4	3	1
CS(=O)(=O)c1cc([N+](=O)[O-])c(Sc2nc3ccccc3[nH]2)c([N+](=O)[O-])c1	45	-2	5	48*	-2	6
COCCCNCCOCCSc1ccc(Cl)cc1	3	-1	-10	3	-3	-8
Cn1c(C(=O)NCCc2ccccc2)cc(=O)n(C)c1=O	71*	1	7	-5	-7	-15
c1cc2nncn2nc1N1CCCC1	-18	-2	-2	0	-5	-6
S=C1NCN(CCc2ccccc2)CN1Cc1ccccc1	108*	-3	.	-10	-6	9
O=C(NCC(F)(F)F)c1[nH]c(C(F)(F)F)nc1-c1ccccc1	.	6	.	1	-7	.
Cc1ccccc1Nc1nc(N2CCOCC2)nc(N2CCOCC2)n1	-6	0	.	-6	-4	6
COCCn1c(SCC(=O)Nc2cccc(C(=O)OC)c2)nc2ccccc2c1=O	71*	4	-10	-1	-14	-2
N#CNC(=Nc1cccc(F)c1)SCc1ccccc1F	85*	-2	3	2	10	-3
CC1(C(=O)NS(=O)(=O)c2cccs2)CCN1C(=O)c1ccccc1 (stereo not drawn)	.	-2	.	14	6	.
C=C(C)Cn1c(=O)c2c(nc3n2CC(C)CN3Cc2ccccc2)n(C)c1=O (stereo not drawn)	88*	-3	.	-10	3	-12
SMILES	CRFBP-R2 block	m5-HT2A agonist	TLR4 MyD88 comp	ABHD5 PLIN5 PPI	NOD2-RIPK2 inh	TLR9-MyD88 block
CCOc1ccccc1NC(=O)CNC(=O)Cc1ccccc1	52*	0	5	1	-5	3
CCCCCCCCCCCCCCCC[n+]1cccc(C(=O)N(CC)CC)c1	12	2	8	45*!	-17	3
COc1ccc(N2C(=O)CC(c3ccc([N+](=O)[O-])cc3)C2=O)cc1 (stereo not drawn)	63*	3	.	4	1	-16
C#CCOCCOCCOCCNc1nc(N2CCN(C(=O)CCCCCCCCCCNC(=O)[C@H](CCCCN)n3cc(C[C@@H](C)CC)nn3)CC2)nc(N2CCN(C(=O)CCCCCCCCCCNC(=O)[C@@H]([C@H](C)O)n3cc(C)nn3)CC2)n1	-84	2	.	53*	35*	15
Cc1ccc(S(=O)(=O)N(C(=O)c2ccncc2)c2ccc(OC(=O)c3ccncc3)c3ccccc23)cc1	-3	-3	-2	19	7	14
CCc1ccc(-c2cc(C)no2)cc1S(=O)(=O)Nc1ccc(Cl)cn1	57*	0	.	-2	4	-2
Nc1ncnc2c1ccn2[C@H]1CN(Cc2ccc(Cl)cc2)C[C@@H](CO)O1	.	8	.	0	-3	.
CCCS(=O)(=O)c1nnnn1-c1cccc(OC)c1	-67	-4	22	43*	17	11
CC1(C)CC(=O)C2=C(C1)c1c(ccc3ccccc13)NC2c1cc([N+](=O)[O-])cc([N+](=O)[O-])c1O (stereo not drawn)	78*	0	-3	-4	-6	9
CCOC(=O)c1c(C)n(OCc2ccccc2)c2ccc3nonc3c12	53*	2	8	-27	-11	2
CC1=C(C(=O)OC(C)C)C(c2cccs2)N2C(=O)C(C)SC2=N1 (stereo not drawn)	50*	1	-16	-7	-16	-3
CCCCC[C@@H](C)N1C[C@@H](COCc2ccccc2)Oc2cc(N3CC[C@H](N(C)C)C3)ccc2S1(=O)=O	.	0	.	11	8	.
Cc1cc2nc(C)n(CCCN)c2cc1C	54*	-9	2	1	5	-9
Cc1cccc(C(=O)Oc2ccc(/C=N/NC(=O)c3ccc(O)cc3)cc2)c1	105*	-2	.	12	-4	-11
S=C(NC1CCCCC1)N1CCOCCOCCN(C(=S)NC2CCCCC2)CCOCCOCC1	115*	-1	.	13	1	.
Cc1cccc(-n2ccnc2SCC(=O)O)c1C	-2	1	-1	-3	0	1
CCOc1ccc(N=Nc2c(=O)[nH]n3c(=O)c4c([nH]c23)CCCC4)cc1	51*	-2	-6	2	0	-2
COc1ccc(N2CCN(C(=O)CCS(=O)(=O)c3ccc4c(c3)NC(=O)CO4)CC2)cc1	56*	-4	.	-3	-5	-1
CC(=O)c1ccc(N2CCN(S(=O)(=O)c3ccc4c(c3)NC(=O)CC(=O)N4)CC2)cc1	7	9	.	-2	-3	5
Cc1cc2nc(-c3ccco3)c(Cc3cccc(Cl)c3)n2c(C)c1Br	.	-8	.	26*	-5	.
Nc1nc2c(ncn2[C@@H]2O[C@H](CNC(=O)[C@H](N)Cc3ccccc3)[C@@H](O)[C@H]2O)c(=O)[nH]1	.	6	.	-12	1	.
C[C@H]1CN([C@@H](C)CO)C(=O)c2cc(Br)cnc2O[C@@H]1CN(C)C(=O)c1ccncc1	14	-1	.	-2	-15	-2
